Active and inactive are the calls of the source.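 How the source made its calls: active means curve showing a falling signal whose half-maximal concentration is at most twice the top valid dose; inconclusive means flat curve with a moderate drop, or an unreliable fit; inactive means the rest.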

The assay in a line: miR-21 levels after miR-122 inhibitor treatment, dose response, selectivity assay for miR-122 inhibitor project, cell-based, Huh7, RT-qPCR, dry powder (AID 687038). The following applies: Huh7 miR-21 levels, qRT-PCR, 48 h; series mostly up to 35 µM.
Turning to `CCOC(=O)N1CCC(NC(=O)c2ccc3nc(N4CCC(C)CC4)sc3c2)CC1`, the result was inactive.

As to `O=C(NCCC1=CCCCC1)c1ccc2c(c1)sc1nc(-c3ccccc3)cn12`, the call was inactive.

On to `CCn1cc(C(=O)O)c(=O)c2cc(F)c(N3CCNCC3)nc21`, for which the molecule was called inactive.

With `CN(C)CCCOc1nn(Cc2ccccc2)c2ccccc12`, the result was inactive.

For `O=S(=O)(NCCc1ccncc1)c1ccccc1`, the molecule was classed as inactive.

Take `COCC(=O)N(C)C[C@H]1Oc2cc(-c3ccccc3F)ccc2S(=O)(=O)N([C@@H](C)CO)C[C@H]1C`: the molecule was classed as inactive.

With `OCc1ccc(-c2nn(Cc3ccccc3)c3ccccc23)o1`, the call was inactive.

`CN1C(=O)c2cc(NC(=O)c3cccc(F)c3)ccc2OC[C@H]2O[C@@H](CC(=O)O)CC[C@H]21`: the result was inactive.

As to `COCC(=O)N(C)C[C@H]1Oc2cc(-c3ccccc3F)ccc2S(=O)(=O)N([C@H](C)CO)C[C@H]1C`, the outcome was inactive.

With `C[C@H]1CN([C@@H](C)CO)C(=O)c2cc(C#Cc3ccccc3F)cnc2O[C@@H]1CN(C)C(=O)C1CCCCC1`, the call was inactive.

Take `O=C(c1ccc(CN2CCOCC2)cc1)N1CCc2ccccc21`: the result was inactive.

`CN1C(=O)c2cc(NC(=O)c3cccc(F)c3)ccc2OC[C@@H]2O[C@H](CC(=O)O)CC[C@H]21`: the molecule was classed as inactive.

For `Cn1c(=O)c(=O)n(C)c2cc(S(=O)(=O)N3CCOCC3)ccc21`, the call was inactive.

Regarding `C[C@H]1CN([C@@H](C)CO)C(=O)c2cc(C#Cc3ccccc3F)cnc2O[C@H]1CN(C)C(=O)C1CCCCC1`, the molecule was called inactive.

With `CN1C(=O)c2cc(NC(=O)c3cccc(F)c3)ccc2OC[C@@H]2O[C@@H](CC(=O)O)CC[C@H]21`, the molecule was classed as inactive.

In the case of `COCC(=O)N(C)C[C@H]1Oc2cc(C#Cc3cccnc3)ccc2S(=O)(=O)N([C@@H](C)CO)C[C@H]1C`, the molecule was called inactive.

For the molecule `C[C@H]1CN([C@@H](C)CO)C(=O)c2cc(-c3ccc(C#N)cc3)cnc2O[C@H]1CN(C)C(=O)c1ccccc1`, the outcome was inactive.

Turning to `C[C@@H]1CN([C@H](C)CO)S(=O)(=O)c2ccc(C#Cc3ccncc3)cc2O[C@@H]1CN(C)C(=O)C1CCOCC1`, the molecule was called inactive.

As to `CCOC(=O)N1CCC(NC(=O)c2ccc3c(c2)sc2nc(-c4ccccc4)cn23)CC1`, the outcome was inactive.

For the molecule `CN1C(=O)c2cc(NC(=O)c3cccc(F)c3)ccc2OC[C@H]2O[C@@H](CC(=O)O)CC[C@@H]21`, the result was inactive.

Regarding `O=C(c1ccc(CNc2c(NC3CCCCC3)c(=O)c2=O)cc1)N1CCc2ccccc21`, the molecule was called inactive.

(Values after PubChem BioAssay AID687038 (Broad Institute, 2013).)
